PubChem BioAssay (NCI)
Compounds without any hit were thinned out: in the full panel of roughly 83,000, 20% have a hit.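 Compound tested at a single concentration for 48 hours in 96-well plates; a percent growth value below 10 was scored as active.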 The source made the active and inactive calls.

Experiments:
Test in all cases: NCI-60 one-dose screen, 48 h (100 = growth as untreated, 0 = no growth, -100 = all killed)
Conditions in all cases: 10 µM unless noted
NCI-H23 lung = system: NCI-H23 lung
NCI-H226 lung = system: NCI-H226 lung
NCI-H322M lung = system: NCI-H322M lung
HOP-62 NSCLC = system: HOP-62 NSCLC
NCI-H460 lung = system: NCI-H460 lung
HOP-92 NSCLC = system: HOP-92 NSCLC
NCI-H522 lung = system: NCI-H522 lung
A549/ATCC NSCLC = system: A549/ATCC NSCLC
786-0 renal = system: 786-0 renal
COLO 205 colon = system: COLO 205 colon

| Structure (SMILES) | growth (NCI-H23 lung) | growth (NCI-H226 lung) | growth (NCI-H322M lung) | growth (HOP-62 NSCLC) | growth (NCI-H460 lung) | growth (HOP-92 NSCLC) | growth (NCI-H522 lung) | growth (A549/ATCC NSCLC) | growth (786-0 renal) | growth (COLO 205 colon) |
| --- | --- | --- | --- | --- | --- | --- | --- | --- | --- | --- |
| O=C1C=Cc2ncccc2C1=O | 70% (inactive) | 81.8% (inactive) | 97.7% (inactive) | 99.7% (inactive) | 111% (inactive) | 97% (inactive) | 88.8% (inactive) | 105% (inactive) | 103% (inactive) | 54% (inactive) |
| CCc1ccc(-c2ccc(Nc3ccccc3)nn2)cc1S(N)(=O)=O | 86% (inactive) | 86.8% (inactive) | 107% (inactive) | 92.9% (inactive) | 51.2% (inactive) | 80.2% (inactive) | 71.5% (inactive) | 80.5% (inactive) | 94.3% (inactive) | 94.8% (inactive) |
| COc1ccc2c(c1)C(Br)=C(CCO)C2c1ccccc1 (stereo not given) | 95% (inactive) | 100% (inactive) | 15.8% (inactive) | 22.1% (inactive) | 9.69% (active) | 35.5% (inactive) | 96.8% (inactive) | 25.1% (inactive) | 85.4% (inactive) | 48.2% (inactive) |
| OCC12CCCC(CO)(COC1)C2O (stereo not given) | 97% (inactive) | 99.8% (inactive) | 115% (inactive) | 106% (inactive) | 100% (inactive) | 30.9% (inactive) | 111% (inactive) | 101% (inactive) | 112% (inactive) | 107% (inactive) |
| CC(C)c1cc(C(=O)O)c(O)c(C(C)C)c1.CC(C)c1cc(C(=O)O)c(O)c(C(C)C)c1.[Mn] | 110% (inactive) | 103% (inactive) | 110% (inactive) | 112% (inactive) | 102% (inactive) | -39.3% (active) | 79.5% (inactive) | 99.9% (inactive) | 101% (inactive) | 112% (inactive) |
| CC1c2ccccc2N(S(=O)(=O)c2ccccc2)C1C (stereo not given) | 89.4% (inactive) | 88.4% (inactive) | 102% (inactive) | 95.4% (inactive) | 115% (inactive) | 86.8% (inactive) | 76.9% (inactive) | 92% (inactive) | 102% (inactive) | 97.6% (inactive) |
| CC/C(=N/NC(N)=O)c1ccccc1 | 98.6% (inactive) | 97.8% (inactive) | 102% (inactive) | 107% (inactive) | 108% (inactive) | 103% (inactive) | 99.5% (inactive) | 96.4% (inactive) | 98.5% (inactive) | 119% (inactive) |
| COc1ccc(/C=C/C(=O)NCCO)cc1 | 96.6% (inactive) | 97.9% (inactive) | 97.6% (inactive) | 87.7% (inactive) | 103% (inactive) | 105% (inactive) | 82% (inactive) | 79.7% (inactive) | 100% (inactive) | 112% (inactive) |
| CCCCCCCN(CCCCCCC)C(=N)c1ccnc2ccccc12 | 0.856% (active) | 39.3% (inactive) | -2.85% (active) | -57.2% (active) | -83.9% (active) | -4.56% (active) | -46.7% (active) | -57.4% (active) | -93.6% (active) | -72.9% (active) |
| COC(=O)C(Cc1ccccc1)n1cc(COc2nc(Cl)nc(Nc3ccc(Cl)cc3)n2)nn1 (stereo not given) | 92.5% (inactive) | 99.8% (inactive) | 95.3% (inactive) | 95% (inactive) | 101% (inactive) | 105% (inactive) | 88.2% (inactive) | 102% (inactive) | 98.9% (inactive) | 117% (inactive) |
| O=C(CCCCCn1c2ccccc2c2c3c(c4c5ccccc5[nH]c4c21)C(=O)N(O)C3=O)N1CCOCC1 | 52% (inactive) | 19.1% (inactive) | 74.4% (inactive) | 11.6% (inactive) | 35.8% (inactive) | 89.8% (inactive) | 9.19% (active) | 91.4% (inactive) | 80.3% (inactive) | 62% (inactive) |
| COc1ccc2c(c1)c(-c1nc(-c3cn(C)c4ncccc34)cs1)cn2CCCN1CCCCC1 | 79.4% (inactive) | 67.1% (inactive) | 80.3% (inactive) | 74.9% (inactive) | -40.4% (active) | 48.7% (inactive) | 87.7% (inactive) | 25.2% (inactive) | -31.3% (active) | -65.8% (active) |
| CC(C)(C)c1[nH]nc2c1C(c1cc3ccccc3[nH]c1=O)Nc1cc(C(=O)OCc3ccccc3)ccc1N2 (stereo not given) | 69% (inactive) | 74.8% (inactive) | 63% (inactive) | 65.1% (inactive) | 19.4% (inactive) | 87.7% (inactive) | 74.6% (inactive) | 41.6% (inactive) | 49.4% (inactive) | 84.3% (inactive) |
| Cc1c(C)c2c(c(C)c1NC(=O)CCCCCCC(=O)O)CCC(C)(CCCC(C)CCCC(C)CCCC(C)C)O2 (stereo not given) | 85.7% (inactive) | 95.2% (inactive) | 91.7% (inactive) | 109% (inactive) | 69.7% (inactive) | 82% (inactive) | 52% (inactive) | 20.4% (inactive) | 75.2% (inactive) | 98.4% (inactive) |
| COc1cc(-c2cc3cc(O)ccc3oc2=O)cc(OC)c1OC | 101% (inactive) | 89.2% (inactive) | 85.9% (inactive) | 90.9% (inactive) | 107% (inactive) | 86.5% (inactive) | 86.5% (inactive) | 107% (inactive) | 98.2% (inactive) | 102% (inactive) |
| Cc1ccc(-c2nc([P+](c3ccccc3)(c3ccccc3)c3ccccc3)c(N3CCOCC3)o2)cc1 | -9.72% (active) | -2.72% (active) | 7.88% (active) | -41.5% (active) | 3.34% (active) | -28.7% (active) | 0.415% (active) | 9.89% (active) | 15.9% (inactive) | -70% (active) |
| COc1ccc(C(=O)c2cc(OC)c(OC)c(OC)c2)cc1/C=C/C(=O)c1cc(OC)c(OC)c(OC)c1 | 79.9% (inactive) | 89.5% (inactive) | 91.2% (inactive) | 117% (inactive) | 83.7% (inactive) | 83.8% (inactive) | 84% (inactive) | 92.9% (inactive) | 104% (inactive) | 95.5% (inactive) |
| O=C(N/N=C\c1ccccc1O)C1CC1 | 116% (inactive) | 104% (inactive) | 88.8% (inactive) | 105% (inactive) | 115% (inactive) | 90.8% (inactive) | 98.1% (inactive) | 102% (inactive) | 105% (inactive) | 109% (inactive) |
| CC1(C)C=CC[C@]2(C)[C@H]3CC[C@@H]4[C@H]5[C@H](C(=O)/C=C/c6cccnc6)CC[C@]5(CO)CC[C@@]4(C)[C@]3(C)CC[C@@H]12 | -60% (active) | -54.1% (active) | 9.88% (active) | -81.3% (active) | -62.4% (active) | -92.7% (active) | -73.7% (active) | -41.5% (active) | -59.8% (active) | -71.9% (active) |
| NNC(=O)c1nc2ccccc2[nH]1 | 93.3% (inactive) | 116% (inactive) | 107% (inactive) | 97.4% (inactive) | 108% (inactive) | 98.5% (inactive) | 96.8% (inactive) | 61.3% (inactive) | 102% (inactive) | 103% (inactive) |
| COc1cccc(-c2nn(-c3ccccc3)cc2-c2ccnc(NCCCNS(=O)(=O)c3ccc(C(F)(F)F)cc3)c2)c1 | 28.6% (inactive) | 36.6% (inactive) | 68.6% (inactive) | 61.3% (inactive) | 25.4% (inactive) | 5.37% (active) | 17.4% (inactive) | 24.4% (inactive) | 16.1% (inactive) | -1.71% (active) |
| N#CCCCCCn1c2ccccc2c2c3[nH]c(=O)[nH]c(=O)c3c3c4ccccc4n(CCCCCC#N)c3c21 | 55.6% (inactive) | 65.8% (inactive) | 42.5% (inactive) | 15.8% (inactive) | 34.9% (inactive) | 19.2% (inactive) | 44.9% (inactive) | 73.7% (inactive) | 0.172% (active) | 71.6% (inactive) |
| Nc1c(C(=O)Nc2cccc(Cl)c2)sc2ncc(Cl)cc12 | 87% (inactive) | 75.7% (inactive) | 64.7% (inactive) | 73% (inactive) | 13.8% (inactive) | 91.9% (inactive) | 97.4% (inactive) | 43.4% (inactive) | 85.4% (inactive) | 79.6% (inactive) |
| CC1(C)CC[C@]2(C(=O)NCCNCCN)CC[C@]3(C)C(=CC[C@@H]4[C@@]5(C)CCC(=O)C(C)(C)[C@@H]5CC[C@]43C)[C@@H]2C1 | 93.3% (inactive) | 78.1% (inactive) | 81.1% (inactive) | 70.4% (inactive) | -55.8% (active) | 39.7% (inactive) | 27.2% (inactive) | 32.6% (inactive) | 78.3% (inactive) | -66.6% (active) |
| Cc1ccc(-c2nn(Cc3cn(-c4cc(C)nc5ccccc45)nn3)c3ncnc(N)c23)cc1 | 68.7% (inactive) | 35% (inactive) | 40.6% (inactive) | 60.4% (inactive) | 68.4% (inactive) | -0.284% (active) | 55.5% (inactive) | 44.1% (inactive) | 48.6% (inactive) | 54.7% (inactive) |
